Measurements as given in the supplement of paper PMC3334620.
In all, about 33,000 sequences were measured (“E-score (-0.5 to 0.5)”: median about -8e-05, highest 2% from about 0.23 on). What follows is part of a selection rich in the highest values, with near analogues and random picks from the rest.

Each sequence was assayed against T1, Nrg2 (UniProt P38082) (assay: PBM E-score (8-mer binding enrichment) (E-score (-0.5 to 0.5)); higher = stronger / more preferred TF binding). Conditions: protein concentration: 100 nM; construct: GST-full length.
T1 sequence: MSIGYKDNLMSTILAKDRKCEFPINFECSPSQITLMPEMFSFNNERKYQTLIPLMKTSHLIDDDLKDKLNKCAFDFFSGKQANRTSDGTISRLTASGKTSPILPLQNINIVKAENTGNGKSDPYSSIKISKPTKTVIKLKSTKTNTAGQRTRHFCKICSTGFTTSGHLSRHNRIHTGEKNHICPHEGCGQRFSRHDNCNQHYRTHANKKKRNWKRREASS
Description: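 Universal 'all 10-mer' protein binding microarrays (Agilent AMADID 015681) probed with GST-tagged S. cerevisiae TFs (full-length or DBD) made by in vitro transcription/translation (PURExpress), about 100-200 nM. Bound TF was detected with fluorescent anti-GST. Each ungapped 8-mer (which stands for itself and its reverse complement) is scored by the PBM enrichment score (E-score), a modified Wilcoxon-Mann-Whitney statistic from -0.5 to +0.5, computed with the Universal PBM Analysis Suite. Scale: above 0.35 generally sequence-specific binding.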

| Sequence | PBM E-score |
| --- | --- |
| GCATTAAA | 0.136 |
| CGTCACAA | 0.0516 |
| ATTTAATA | 0.247 |
| AGAGCCCC | -0.139 |
| AATAGTTG | 0.248 |
| GCCCTGGA | 0.247 |
| TATGTTAA | -0.127 |
| CCTGTATA | 0.0265 |
| CTAAATAC | 0.0507 |
| CTCTGGTA | -0.0435 |
| CTTGATGC | -0.0811 |
| GCGCGCGC | 0.415 |
| CATGAACC | 0.233 |
| CCAGATAC | -0.0175 |
| ATTTCGGG | 0.037 |
| GACCCTCA | -0.116 |
| GCTGTGTA | -0.051 |
| CGACAATA | 0.235 |
| CGCGCGCA | 0.296 |
| CTACTATA | 0.143 |
| GCAAGAGA | -0.12 |
| AGGAACAC | 0.131 |
| CCGCCCCC | -0.406 |
| ATCTCGCA | 0.0354 |
| AGCCTGGG | -0.159 |

| Sequence | PBM E-score |
| --- | --- |
| AATTAATA | 0.303 |
| CTCGCTTA | 0.132 |
| CAATGGAA | 0.131 |
| GAACTGCA | 0.0913 |
| TAGAACAA | -0.00331 |
| CAAATGCA | -0.0764 |
| CAGACGAA | 0.252 |
| AGTACTAC | 0.118 |
| AGAGTTGA | -0.073 |
| AAGTTGGA | 0.134 |
| GTCGCGAC | 0.37 |
| TATCGCGA | 0.252 |
| CGCGCGGC | 0.296 |
| CTTATAAA | 0.131 |
| ACTTTCGC | -0.0735 |
| ACGTCATC | -0.0886 |
| GATTAATA | 0.29 |
| ATTCGCGC | 0.159 |
| ATTCGTTC | 0.28 |
| CTATTTCC | 0.255 |
| ACGAAGCC | -0.0825 |
| AGGCCCCT | 0.0783 |
| CAACAAAC | 0.0713 |
| AGGGTCGG | 0.0394 |
| AAACAAAC | -0.0324 |

| Sequence | PBM E-score |
| --- | --- |
| GGTCCAGA | 0.125 |
| CGGAGGCA | -0.134 |
| AACGCAGC | 0.253 |
| AAAGGTCC | 0.0985 |
| AGTCGACC | -0.0853 |
| AAGGAAAC | -0.128 |
| CATTGAGC | -0.0461 |
| ATCAGATG | -0.0502 |
| AATTAGTC | 0.107 |
| GTATGGCA | 0.0816 |
| CACCAAGA | 0.00109 |
| AATTCAGA | 0.0972 |
| ACGCGAAA | 0.242 |
| CGGATTGC | 0.161 |
| AAAATGGG | -0.0403 |
| CGATATTC | 0.153 |
| CGCATTGC | 0.148 |
| AGACCAAT | -0.00568 |
| AGTGAAGC | 0.054 |
| AAATTGCT | -0.0593 |
| TGAATACA | 0.0782 |
| ATTTACTG | 0.107 |
| ATTCGAAC | 0.155 |
| CTGGACCA | -0.0552 |
| TCCTGAGA | -0.0364 |

| Sequence | PBM E-score |
| --- | --- |
| CAAAGCAG | 0.0557 |
| ATCTTTGC | 0.133 |
| CGCGGGGA | 0.165 |
| CTTGCAAC | 0.124 |
| AAGCTACT | 0.0546 |
| ATATACAC | 0.081 |
| CGCGACGA | 0.176 |
| ACTCGAGG | 0.162 |
| ATCAACCA | 0.0788 |
| AACCTGAA | -0.178 |
| ATATTCAA | 0.244 |
| CTCTGCAG | -0.0279 |
| ACTACGTA | 0.0132 |
| GTTAACAA | 0.254 |
| AGAATGCT | 0.108 |
| CGTCGGTC | 0.00408 |
| AATATAAT | 0.0957 |
| CGCGCGAA | 0.157 |
| AACTACTC | 0.184 |
| CTCTTTTA | -0.0622 |
| CGGGTTTA | 0.104 |
| CCCAACTA | 0.174 |
| ATGGTTCG | 0.109 |
| GACAATAA | 0.218 |
| CTATATAC | 0.238 |

| Sequence | PBM E-score |
| --- | --- |
| GTAAATTA | -0.132 |
| TGGGGACA | -0.187 |
| CGCCCGCA | 0.229 |
| ACGGACAA | 0.233 |
| CCTTAGTC | -0.119 |
| ACTATATC | 0.182 |
| ATAAAAAT | 0.122 |
| ACAGGGAA | 0.0579 |
| ATTGTCGC | 0.136 |
| ATCGAAGA | 0.193 |
| AATTGGGG | -0.0654 |
| ACTCATAT | -0.028 |
| ACAGGCTC | -0.159 |
| TCCGTACA | 0.146 |
| ATCTAACC | 0.0422 |
| CAGATATC | 0.133 |
| GGGCCCAC | 0.203 |
| AGTAAGGC | -0.036 |
| AGGGTACT | 0.255 |
| CCCGCGCG | 0.178 |
| GGGCTTCA | -0.103 |
| CATAGTCG | -0.0054 |
| CAAACGCG | 0.0917 |
| CAAGGGTC | 0.376 |
| ATCCCGCG | 0.294 |

| Sequence | PBM E-score |
| --- | --- |
| AATCCTGC | -0.00651 |
| CGAACAAC | 0.152 |
| AGTTTGCA | -0.0668 |
| ATTATTTA | 0.173 |
| CAAATCTA | 0.101 |
| CGGGTCAA | -0.0478 |
| GGGACAAA | 0.11 |
| CCCGAAAA | 0.129 |
| AACACTAC | 0.0505 |
| CATTTGAA | 0.0105 |
| GTATGATA | 0.281 |
| CGGGTGCA | -0.0669 |
| AATTCGCC | 0.167 |
| TCCGGTAA | -0.0902 |
| ACGAATTG | 0.0986 |
| GCCCAAGC | 0.106 |
| CTATCATA | 0.125 |
| CGAATTAA | 0.175 |
| AAGGGGAT | 0.205 |
| CCGAACAA | 0.0547 |
| ATTGTCGA | 0.0199 |
| AGAGATTC | 0.0502 |
| CATTTCGC | 0.184 |
| CAACACTA | 0.147 |
| AAATACAA | 0.0802 |

| Sequence | PBM E-score |
| --- | --- |
| AGGGACGG | -0.0133 |
| AACCTCCT | -0.264 |
| CTGGAATC | -0.164 |
| GACAAAAA | 0.0692 |
| ATCAATTA | 0.271 |
| GACCCTAC | 0.184 |
| CGCACAAA | 0.257 |
| ACGCCTGG | -0.123 |
| CAACCCTG | 0.252 |
| GCAGGGAA | 0.238 |
| AAGTCTAT | -0.0746 |
| AATTAGTA | 0.23 |
| TAGTATGA | 0.26 |
| AAAGGAGG | -0.252 |
| AAATATTC | 0.127 |
| ACAGACAC | -0.0421 |
| CGTAGGAA | -0.0744 |
| GCCGAGGC | 0.177 |
| ACCTATAC | -0.044 |
| AACAATAA | 0.26 |
| ACTCGCGA | 0.273 |
| ACCAGCAA | 0.245 |
| CGCGAACA | 0.264 |
| AATGCAAA | 0.244 |
| AATATAGC | 0.0275 |

| Sequence | PBM E-score |
| --- | --- |
| ATCGCGAC | 0.0998 |
| CTTTAATA | 0.125 |
| CCAGGGTA | 0.304 |
| ACAACATC | -0.042 |
| TGACCCCA | 0.0468 |
| AGTGCTAG | -0.0309 |
| ATGGTGTA | -0.0203 |
| ATAGGACA | -0.118 |
| AGGCAAGG | -0.259 |
| ACCGCGCG | 0.301 |
| ACGTCAGC | 0.129 |
| ATTCAGGC | 0.106 |
| CCGCGCTC | 0.0292 |
| GGTCTTAA | -0.301 |
| TATATACA | 0.207 |
| GCGAGTAA | 0.198 |
| TATTACCA | 0.0363 |
| ATATTATA | 0.0282 |
| AATAATAA | 0.0987 |
| CGCGCGTA | 0.133 |
| GTACGAGA | 0.0861 |
| AAAGGGTT | 0.0608 |
| AAGAGATT | 0.00595 |
| GCGGAATA | 0.0652 |
| AATGGCAT | 0.26 |

| Sequence | PBM E-score |
| --- | --- |
| ACCAGTCG | -0.149 |
| TCAAAGAA | -0.123 |
| GCGGTCCA | -0.159 |
| GGGTTTAA | 0.0664 |
| ATATCAAT | 0.212 |
| CCGCGGGC | 0.0924 |
| TGAGTTAA | 0.0318 |
| TGCCAACA | 0.0266 |
| AGTGTATG | 0.0501 |
| CACGCGCA | -0.0169 |
| CAGGGTCG | 0.264 |
| CGGTCCAA | -0.224 |
| ACCACAAT | -0.0522 |
| AATTTCAA | -0.0693 |
| GGAACTCC | 0.0233 |
| ACTCAGGG | 0.294 |
| AGGAAAAC | 0.151 |
| AGCAGACC | 0.135 |
| ACCGAACC | -0.254 |
| AAATCGCG | 0.233 |
| TGTTATAA | 0.163 |
